Measurements published in PubChem BioAssay (NCATS).
Results filed as inconclusive are left out. Where a call stands in place of a potency, no number is given. Active and inactive are the calls of the source. The call rests on the fitted dose curve; in most records, active means well fitted inhibition curve with a large enough effect; inconclusive means small, poorly fitted or top-dose-only effect, or effect the other way; inactive means flat fitted curve, though single readings scatter.

The molecules below were run against Ubiquitin carboxyl-terminal hydrolase 2 (Homo sapiens) (UniProt O75604) (assay: qHTS Validation Assay for Inhibitors of Ubiquitin-specific Protease USP2a Using CHOP2 as the Reporter (AID 463106)). Conditions: USP2a cleavage of CHOP2 reporter, enzymatic; series mostly up to 38.3 µM.
Sequence of Ubiquitin carboxyl-terminal hydrolase 2 (Homo sapiens) (O75604 whole entry, looked up): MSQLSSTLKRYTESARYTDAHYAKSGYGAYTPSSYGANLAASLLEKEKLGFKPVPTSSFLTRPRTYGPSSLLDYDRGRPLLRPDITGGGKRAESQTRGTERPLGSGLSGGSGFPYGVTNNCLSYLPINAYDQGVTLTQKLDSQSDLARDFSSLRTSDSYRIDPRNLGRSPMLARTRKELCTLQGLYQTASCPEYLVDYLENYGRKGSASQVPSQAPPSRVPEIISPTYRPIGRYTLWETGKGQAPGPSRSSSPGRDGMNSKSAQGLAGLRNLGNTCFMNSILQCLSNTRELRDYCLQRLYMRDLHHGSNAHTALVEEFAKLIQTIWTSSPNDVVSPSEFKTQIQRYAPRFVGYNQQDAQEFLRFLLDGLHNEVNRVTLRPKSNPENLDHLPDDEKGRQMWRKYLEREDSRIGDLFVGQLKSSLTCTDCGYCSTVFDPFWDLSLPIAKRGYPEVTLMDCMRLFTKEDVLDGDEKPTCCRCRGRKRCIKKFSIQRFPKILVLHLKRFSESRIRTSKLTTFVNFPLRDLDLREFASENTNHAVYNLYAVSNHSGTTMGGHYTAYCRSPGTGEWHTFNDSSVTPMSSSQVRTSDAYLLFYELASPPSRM
From the text: NIH Molecular Libraries Screening Centers Network [MLSCN]
NIH Chemical Genomics Center [NCGC]
PI Name: Nicholson, Ben. Progenra Inc, Malvern, PA
Homeostasis of cellular proteins is maintained through a combination of synthesis and degradation. The pathway that accounts for the majority of protein degradation is the ubiquitin-proteasomal pathway. Ubiquitin (Ub) is highly conserved in all cells and the generation of a multi-Ub chain typically targets proteins for degradation by the proteasome. However, ubiquitination is highly reversible and dynamic. Deubiquitination, the reverse process, is catalyzed through the action of enzymes referred to as isopeptidases or deubiquitinating enzymes (DUBs). This group of enzymes is collectively responsible for maintaining adequate pools of free ubiquitin and regulating the ubiquitination status of cellular proteins. The class of DUBs referred to as the ubiquitin-specific proteases (USP) family functions endoproteolytically to cleave Ub chains from a wide range of protein substrates. USP2a deubiquitinates fatty acid synthase (FASN) which has recently been identified as an emerging oncology target. To identify inhibitors of USP2a a cell-free assay was employed.
The reporter enzyme chosen is an enterokinase called CHOP2, which is activated when the Ub is cleaved by USP2. The free and now activated reporter can subsequently act on its reporter substrate. […] The assay was developed by Progenra, Inc. and has been licensed for sale by LifeSensors, Inc. as Ub-CHOP2-Reporter-Kit (#PR1101).
NCGC Assay Protocol Summary:
The assay buffer, prepared fresh at the day of the assay, contains 20mM Tris-HCl pH 8.0, 2mM CaCl2, 2mM beta-Mercaptoethanol, 0.05% CHAPS. 3ul of 20nM (10nM final) USP2 core, which is stored on ice, is dispensed into a medium-binding black solid Kalypsys 1,536 well plate using the Kalypsys dispenser. The assay plate is then pinned with 23nL compound with the Kalypsys pintool in columns 5-48. The controls are pinned as follows: column 1 two-fold dilutions of 2M NEM in duplicate; column 2 2M NEM (final concentration 38.2mM); column 3&4 DMSO. The assay plate is incubated at RT for 30min. Subsequently, 1.5uL of 100nM (25nM final) Ub-CHOP2 and 1.5uL of 100nM (25nM final) Reporter Substrate (both stored on ice and protected from light) were dispensed into the plate using the Kalypsys dispenser. Plates were read after 60min RT incubation on a ViewLux (Perkin Elmer) plate reader using the following wavelengths Ex 485nm /Em 531nm.
Data were normalized to the to AC100 inhibition (NEM). Concentration-response curves were fitted to the normalized data and the concentration-response curves were then classified based on curve quality (r2), response magnitude and degree of measured activity. The time zero reading was used to flag fluorescence artifacts.
Keywords: ubiquitination, deubiquitination, proteases, profluorescent, MLSMR, MLPCN, NIH Roadmap, qHTS, NCGC
Potency means the concentration at half of the fitted maximal effect.

Compound | Potency
C[N+]1(C)CCOC(O)(c2ccc(-c3ccc(C4(O)C[N+](C)(C)CCO4)cc3)cc2)C1 (stereo not given) | inactive
CCCCCCCCCCCCCC(=O)O[C@@H]1[C@@H](C)[C@@]2(O)[C@@H](C=C(CO)C[C@@]3(O)C(=O)C(C)=C[C@@H]23)C2C(C)(C)[C@@]21OC(C)=O (stereo not given in full) | inactive
CC(N)[C@H](O)c1ccc(O)c(O)c1 (stereo not given in full) | inactive
CP(=O)(O)C1=CCNCC1 | inactive
NC(Cc1ccc(N(CCCl)CCCl)cc1)C(=O)O (stereo not given) | inactive
C[N+](C)(C)CC#CCOC(=O)Nc1cccc(Cl)c1 | inactive
COc1ccc(OC)c(C(O)C(C)N)c1 (stereo not given) | inactive
c1ccc2cc(CC3=NCCN3)ccc2c1 | inactive
NCCCP(=O)(O)O | inactive
Cc1[nH]c2ccc(O)cc2c1CCN | inactive
Nc1ccc(CCN2CCN(c3cccc(C(F)(F)F)c3)CC2)cc1 | inactive
CCN1C[C@@]2(COC)C3[C@@H](OC)C4[C@@H]1C3([C@@H]1C[C@]3(O)[C@H](OC(=O)c5ccccc5)[C@@H]1[C@]4(OC(C)=O)[C@@H](O)[C@@H]3OC)[C@H](OC)C[C@H]2O | inactive
CC(=O)NBr | inactive
O=[N+]([O-])c1cc(O)c(O)c([N+](=O)[O-])c1 | inactive
NC(CCCCCP(=O)(O)O)C(=O)O (stereo not given) | inactive
CCS(=O)(=O)Nc1cccc(C(=C2CCCCC2)c2cnc[nH]2)c1 | inactive
C=CCN1CC[C@]23c4c5ccc(O)c4O[C@@H]2/C(=N/N=C2\CC[C@@]4(O)C6Cc7ccc(O)c8c7[C@@]4(CCN6CC=C)[C@@H]2O8)CC[C@@]3(O)C1C5 | inactive
CCCN(CCC)CCc1c[nH]c2ccc(C(N)=O)cc12 | inactive
NC(=O)COc1c(F)cc(SCCNS(=O)(=O)c2ccccc2)cc1F | inactive
NC(=O)c1ccc(OCC(O)CN2CC=C(c3ccc(F)cc3)CC2)cc1 (stereo not given) | inactive

Compound | Potency
C[C@@H]1O[C@@H](O[C@H]2C[C@@H](O)[C@]3(CO)[C@@H]4C(CC[C@]3(O)C2)[C@@]2(O)CC[C@H]([C@@H]3COC(=O)C3)[C@@]2(C)C[C@H]4O)[C@H](O)[C@H](O)[C@H]1O (stereo not given in full) | inactive
OC1CCCCC1N1CCC(c2ccccc2)CC1 (stereo not given) | inactive
CN1CCc2cccc(Cl)c2CC1 | inactive
CCCN(CCC)C1Cc2cc(OC)c(OC)cc2C1 | inactive
C[N+](C)(C)CC#CCN1CCCC1=O | inactive
CCCn1c(=O)c2[nH]c(C3CCCC3)nc2n(CCCOC(=O)c2ccc(S(=O)(=O)F)cc2)c1=O | inactive
Cc1c2ccncc2c(C)c2c1[nH]c1ccccc12 | inactive
NC(Cc1cc(O)c(O)cc1O)C(=O)O (stereo not given) | 656 nM (active)
CC12NC(Cc3ccccc31)c1ccccc12 (stereo not given) | inactive
NCC(CP(=O)(O)O)c1ccc(Cl)cc1 (stereo not given) | inactive
C=CCN1C[C@@H](C)N([C@H](c2ccc(C(=O)N(CC)CC)cc2)c2cccc(OC)c2)C[C@@H]1C | inactive
COc1ccc(CNC(=O)/C=C/c2ccc3[nH]cc(CCN(C)C)c3c2)cc1 | inactive
NC(C(=O)O)c1cc(=O)[nH]o1 (stereo not given) | inactive
C[C@H](N)Cc1cccc(C(F)(F)F)c1 | inactive
CC(C)(C)c1cc(C=C(C#N)C#N)cc(C(C)(C)C)c1O | inactive
C[Se]C[C@H](N)C(=O)O | inactive
C[N+](C)(C)CCOC(=O)CBr | inactive
CN1CCC(c2c[nH]c3ccc(O)cc23)CC1 | inactive
OCc1cnc[nH]1 | inactive
CCN(CCCl)Cc1ccccc1Br | inactive
